FECH inh: human FECH heme synthesis enzyme inhibition; P22830; purified FECH, Ni-mesoporphyrin absorbance 550 nm; calls only at 10 µM (by protocol); 20,000 tested, 3.3% active; AID 1671448;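 active = enzyme reaction rate more than 3 SD below the solvent-only control wells on the same plate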;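 note: lower slope than DMSO wells means FECH inhibition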
Target sequence (P22830 whole entry, looked up): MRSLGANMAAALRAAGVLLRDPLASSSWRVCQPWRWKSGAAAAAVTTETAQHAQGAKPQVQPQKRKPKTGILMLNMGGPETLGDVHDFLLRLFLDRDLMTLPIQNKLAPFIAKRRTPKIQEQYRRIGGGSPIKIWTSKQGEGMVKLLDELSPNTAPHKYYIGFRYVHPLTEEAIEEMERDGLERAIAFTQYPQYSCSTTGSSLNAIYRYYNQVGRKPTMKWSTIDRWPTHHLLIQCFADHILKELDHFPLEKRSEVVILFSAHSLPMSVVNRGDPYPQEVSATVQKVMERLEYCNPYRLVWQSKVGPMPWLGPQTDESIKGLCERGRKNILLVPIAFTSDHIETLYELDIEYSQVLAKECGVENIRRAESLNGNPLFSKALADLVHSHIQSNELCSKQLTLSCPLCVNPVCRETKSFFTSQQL
Calls only; n = inactive; + = active, no number. The full list was thinned out, with hits kept by preference.

SMILES	FECH inh
O=C(CN1CCCN(Cc2cccc(Cl)c2)S1(=O)=O)Nc1cccc(Cl)c1	n
Cn1ccn2ncc(C(=O)NCCc3ccccn3)c12	+
COc1ccc(NCc2cc(=O)n3[nH]c(NCc4ccccc4)nc3n2)cc1	n
Cc1ccc(C2=CC(c3ccc(Cl)cc3)n3nc(NC(=O)CC(C)C)nc3N2)cc1 (centres undefined)	+
O=C(CCN1CCCCO1)NCC(c1ccccc1)C1CCCC1 (centres undefined)	+
Cc1cccc(NC(=O)CN2CCCN(Cc3ccc(Cl)cc3)S2(=O)=O)c1	n
Cc1ccc(-c2noc(CCNC(=O)c3cc(C4CC4)[nH]n3)n2)cc1	n
Cc1nc(-c2cccc(NC(=O)Nc3ccc(S(N)(=O)=O)cc3)c2)no1	n
COc1ccc(Cl)cc1S(=O)(=O)N1CCC(n2c(C(F)(F)F)nc3cccnc32)CC1	n
Cc1cc(C)n2nc(CN(C(=O)c3cccc(Cl)c3)c3ccccc3)nc2n1	n
NS(=O)(=O)c1ccc(NC(=O)c2cc(-c3ccccc3)on2)cc1	n
CCCc1cc(=O)n2[nH]c(CNc3ccc(C)c(Cl)c3)nc2n1	+
Cc1ccccc1NCc1cc(=O)n2[nH]c(NCc3ccccc3Cl)nc2n1	+
CCNC(=O)COc1nc(CC)nc2onc(-c3ccc(F)cc3)c12	+
Cc1ccc(N(Cc2nc3nc(C)c(Cl)c(C)n3n2)C(=O)c2ccccc2F)cc1	n
COc1ccc(CCNC(=O)CN2c3ccc(C(C)C)cc3-c3ccccc3S2(=O)=O)cc1	n
Cc1cc(C)n2nc(CN(C(=O)c3ccc(F)cc3)c3ccccc3)nc2n1	n
COc1cccc(C(=O)N[C@H]2CN[C@H](C(=O)N[C@@H](C)C3CCCCC3)C2)c1	n
Cc1ccccc1-c1noc(CNCc2cncn2CC(C)C)n1	n
COc1ccc(N2C(=O)CCS2(=O)=O)cc1S(=O)(=O)N1CCN(c2ncccn2)CC1	n
O=C(Cn1cccc1)N1CCC(c2cc(Cc3ccccc3)[nH]n2)CC1	n
Cc1cc(C)n(C(C)C(=O)NC2CCN(Cc3cccc(O)c3)CC2)n1 (centres undefined)	n
Cc1nc2nc(N(CCOc3ccccc3)S(=O)(=O)c3ccccc3)nn2c(C)c1Cl	n
Cc1ccc(-c2ccc(N3CCC(C(=O)NCCCN(C)Cc4ccccc4)CC3)nn2)cc1	n
CCCCN(Cc1ccccc1)c1ncc(NS(=O)(=O)c2ccc(OC)cc2)cc1C(=O)O	n
SMILES	FECH inh
Cc1ccccc1NS(=O)(=O)c1cc(N2C(=O)CCS2(=O)=O)ccc1C	+
CC(C)c1cc(=O)n2[nH]c(CNc3ccccc3)nc2n1	+
CCN(CCNC(=O)C1CCCN(c2ncnc3c2nc2n3CCCCC2)C1)Cc1ccccc1 (centres undefined)	n
Cc1cccc(C)c1Oc1ncccc1CNC(=O)c1ccnn1C(F)F	n
Cc1cc(C)n2nc(CN(C(=O)CCc3ccccc3)c3ccc(Cl)cc3)nc2n1	n
CCC(=O)Nc1nc2n(n1)C(c1c(F)cccc1Cl)C=C(c1ccc(C)cc1)N2 (centres undefined)	n
Cc1ccc(S(=O)(=O)Nc2cnc(N3CCC(CCN4CCCCC4)CC3)c(C(=O)O)c2)cc1	n
NS(=O)(=O)c1ccc(NC(=O)C2COc3ccccc3C2)cc1 (centres undefined)	n
Cc1ccc(C(=O)CN(c2nc3nc(C)cc(C)n3n2)S(=O)(=O)c2ccccc2)cc1	n
Cc1cc(C)cc(Nc2nc(NCC3CCCO3)nc3c2cnn3-c2ccccc2)c1 (centres undefined)	n
Cc1ccc(N2C(=O)CCS2(=O)=O)cc1S(=O)(=O)N1CCC(C(N)=O)CC1	n
CC(C)(C)CNC(=O)c1[nH]cnc1C(=O)NC1CCCC1	n
COc1ccc(C(=O)N(Cc2nc3nc(C)cc(C)n3n2)c2cccc(C)c2)cc1OC	n
CC(Cc1cnccn1)NC(=O)c1cccc(-c2cccc(F)c2)c1 (centres undefined)	n
CN(CCNC(=O)C1CCN(c2ncnc3c2nc2n3CCCCC2)CC1)Cc1ccccc1	+
CCOc1ccc(NC(=O)CSc2ncnc3nc(N(C)C)sc23)cc1	n
Cc1ccc(-c2nc3cccnc3n2CCNS(=O)(=O)c2ccccc2C)cc1	n
CCOC(=O)c1ccc(NC(=O)Nc2ccc(Sc3c(CC)c(C)nc4ncnn34)cc2)cc1	n
CCc1cc(Sc2ccccc2NC(=O)c2ccc(OC)c(OC)c2)n2nc(C)nc2n1	n
CC(C)OCCNc1nc(CCN)nc2ccccc12	n
CCCN(c1nc2nc(C)c(Cl)c(C)n2n1)S(=O)(=O)c1ccc(Cl)cc1	n
COC(=O)c1cc2n(n1)CCN(c1ccnc(SC)n1)C2	n
CCc1ccc(S(=O)(=O)NCCn2c(-c3ccc(C)cc3)nc3cccnc32)cc1	n
CCc1nc(CCNC(=O)[C@@]23CNC[C@@H]2CN(C2CCCC2)C3)no1	n
O=C(Nc1cnc2n1CCCC2)c1ccc(CN2CCCC2)o1	n
SMILES	FECH inh
CCCc1cc(C(=O)N2C[C@@H](N)C[C@H]2C(=O)NC(C)C)ccn1	n
Clc1ccccc1CNc1ncnc2oc3c(c12)CCCC3	+
CCc1c(C)nc2ncnn2c1Sc1ccc(NC(=O)c2ccccc2OC)cc1	+
COc1ccccc1-c1nc(Cn2c(=O)c3cnc(-c4cccnc4)nc3n(C)c2=O)c(C)o1	n
Cc1cc(N2CCOCC2)nc(N2CCN(S(=O)(=O)c3cc(C)c(C)cc3C)CC2)n1	n
COc1cccc(OCC(=O)Nc2cc(C)nn2-c2ncnc3c2cnn3-c2ccc(Cl)cc2)c1	n
O=S(=O)(c1ccccc1)N1CCC(n2c(C(F)(F)F)nc3cccnc32)CC1	n
CCCNC(=O)Cn1c(=O)n(Cc2ccc(C(=O)NCCC)cc2)c(=O)c2cc(OC)c(OC)cc21	n
CCn1c(=O)n(Cc2ccccn2)c(=O)c2cnc(-c3ccc(OC)cc3)nc21	n
Cc1cccc(S(=O)(=O)NCc2nc3cccnc3n2Cc2ccccc2)c1	n
Cc1cc(NC(=O)COc2ccc(C(C)C)cc2)n(-c2ncnc3c2cnn3-c2cccc(C)c2C)n1	+
Cn1c(=O)c2c(-c3ccccc3Cl)c(NCCc3ccccc3)oc2n(C)c1=O	n
CC(C)NC(=O)[C@@H]1C[C@H](N)CN1C(=O)c1cccc2c3c([nH]c12)CCCC3	+
CN1CCCC1CCn1ccnc1-c1cc2c(cc1Cl)OCO2 (centres undefined)	n
Cc1cc2nc(CSc3nnc4c(n3)[nH]c3ccccc34)cc(=O)n2o1	+
Cc1cccc(-c2nc3nc(CNC(C)C)cc(=O)n3[nH]2)c1	n
Cc1cc(C)cc(Nc2nc(NCC(C)C)nc3c2cnn3-c2ccccc2)c1	n
CCCNC(=O)C1CCN(c2ccc(-c3ccccc3)nn2)CC1	n
CCc1ccc(Cn2c(CNS(=O)(=O)c3ccc(C)cc3)nc3cccnc32)cc1	n
C=C(C)COc1ccccc1C(=O)NCc1noc(-c2cccs2)n1	n
O=C(c1cn[nH]n1)N1CCc2[nH]nc(C3CCC3)c2C1	n
Cc1cc(C)cc(NS(=O)(=O)c2cc(N3C(=O)CCS3(=O)=O)ccc2C)c1	n
CCOC(=O)c1cc2n(n1)CC(C)(C(=O)NCCC(C)C)N(c1ccc(Cl)cc1)C2=O (centres undefined)	n
O=C(CN1CCOc2ccccc2C1)NCc1cn[nH]c1-c1cccs1	n
